# Screens from PubChem BioAssay.
# Pf growth 96h = Primary qHTS for delayed death inhibitors of the malarial parasite plastid, 96 hour incubation; P. falciparum luciferase reporter growth, 96 h; Potency, µM (top dose mostly 28.7 µM), inactives show at the top dose activity change, negative = inhibition, most hits filed as inhibitors; 6.9% of 320,000 active; further: potency means the concentration at half of the fitted maximal effect; on the % scale 0 is the no-effect control and ±100 the full control effect
#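 Delayed-death screen, second-generation endpoint: infected erythrocytes, 2% hematocrit, 0.05% parasitemia final; 96 hours at 37 C, 5% CO2; luciferase detection reagent; luminescence decrease equals reduced growth.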
# SARS PLpro yeast = qHTS of Yeast-based Assay for SARS-CoV PLP. S. cerevisiae expressing SARS-CoV PLpro, growth rescue. Potency, µM (top dose mostly 32.9 µM), for the others: at the top dose activity, positive = growth rescue, hits mostly activators. 0.19% of 330,000 active; calls by dose curve; further: potency means the concentration at half of the fitted maximal effect; 0% is about no effect; nearly all actives have a fitted effect of over 55% in size
# Cycloheximide cs = Cycloheximide Counterscreen for Small Molecule Inhibitors of Shiga Toxin; 12% of 300,000 active; max response, %; cell reporter, cycloheximide protein synthesis inhibition counterscreen; AID 2314, 2010; in the data active means max response mostly above about 13%, no sharp cut-off; inactive means mostly below about 14%; further: read at 38.3 µM for the half of the compounds with a filed dose; 0% is about no effect
# AMA1-RON2 inh = qHTS for Inhibitors of AMA1-RON; Towards Development of Antimalarial Drug Lead: Primary Screen | AlphaScreen AMA1-biotinylated RON2 peptide binding | Potency, µM (titrated, usually from 58.2 µM), without a hit: at the highest dose activity change, negative = inhibition, usual class: inhibitors | 0.2% of 360,000 active | AID 720542, 2013;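 further: potency means the concentration at half of the fitted maximal effect; 0% = vehicle wells and -100% = peptide control; nearly all actives have a fitted effect of over 45% in size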
#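 AMA1 (3D7) with his tag at 25 nM final met compounds first, then biotinylated RON2 peptide at 25 nM; detection used donor plus acceptor beads, 10 µg/mL apiece, read by AlphaScreen after 30 min at room temperature.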
# Pf growth 48h = Primary qHTS for delayed death inhibitors of the malarial parasite plastid, 48 hour incubation; P. falciparum luciferase growth in erythrocytes, 48 h; Potency, µM (titrated, usually from 28.7 µM), inactives show top-dose activity change, negative = inhibition, hits mostly inhibitors; 5.9% of 310,000 active; further: potency means the concentration at half of the fitted maximal effect; on the % scale 0 is the no-effect control and ±100 the full control effect
#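 A one-generation exposure of luciferase-tagged malaria parasites in RPMI 1640/Albumax erythrocyte culture, 37 C and 5% CO2. Inhibition is inferred from decreased luminescence after adding detection reagent.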
# Shiga toxin inh = A qHTS for Small Molecule Inhibitors of Shiga Toxin. Vero cells, Shiga toxin protein synthesis inhibition reporter. inhibition, % at 38.7 µM. 9.2% of 290,000 active; in the data active means inhibition mostly above about 28%, no sharp cut-off; inactive means mostly below about 43%; further: 0% is about no effect
# Numbers without * were called inactive; i = inactive; ? = inconclusive; . = not tested or not shown; + = active, no number; ! = not confirmed by another sample; [ ] = remark or other dose. Most compounds without a hit are left out; they make up all but 19% or so of the library. Unless noted, the call rests on the fitted dose curve; in most records, active means well fitted curve in the direction sought with a large enough effect; inconclusive means small, poorly fitted or top-dose-only effect, or another doubt; inactive means no such curve, though single readings can be large; an effect the other way counts as inactive or inconclusive.
SMILES,Pf growth 96h,SARS PLpro yeast,Cycloheximide cs,AMA1-RON2 inh,Pf growth 48h,Shiga toxin inh
O=c1c2ncn([C@@H]3O[C@@H]4COP(=O)(O)O[C@H]4[C@H]3O)c2nc2[nH]c(-c3ccccc3)cn12,.,.,-4.2,.,.,-7.3
O=C(Nc1ccccc1)c1ccc(Br)o1,72.5%,-43.6%,43.7*,-0.3%,100.8%,+!
Cc1cc(C(=O)COC(=O)c2ccc(Br)o2)c(C)n1C,23.2%,0.4%,40.4*,-22.1%,-15.3%,58.1*
Cc1cc(C(F)F)n2nc(C(=O)Nc3sc4c(c3C(N)=O)CCC4)nc2n1,4.15µM*,?,0.3,68.0%,?,-16.4
Cc1c(C(=O)c2ccc(Cl)cc2Cl)cnc2cc3c(cc12)OCO3,13.1µM*,-20.2%,-1.0,-18.4%,8.28µM*,-8.4
Cn1c(O)c(C2=NNC(c3ccc(Cl)cc3)C2)c(=O)n(C)c1=O (stereo not drawn),?,0.3%,0.2,84.3%,13.1µM*,-4.5
Cc1cccc(Nc2nnc(-c3ccc(N4CCOCC4)c([N+](=O)[O-])c3)c3ccccc23)c1,?,13.9%,-1.8,-24.6%,11.7µM*,-5.1
COc1ccc(N=NC2=C(O)CC(C)(C)CC2=O)c(OC)c1,-12.4%,-0.4%,18.7,-14.9%,-12.1%,53.3*
CC(C)C[C@H]1CN=C(Nc2ccccc2)N1CCC1CCCCC1,9.28µM*,-2.2%,-1.7,12.4%,-48.8%,-10.1
Cc1ccc(-n2c(SCC(=O)N3CC(=O)Nc4ccccc43)nc3ccccc3c2=O)cc1,?,-12.7%,0.8,-7.6%,13.1µM*,1.3
Cc1ccc(N2CCN(CC(O)COc3ccccc3)CC2)cc1 (stereo not drawn),27.3%,1.4%,-1.8,-2.1%,-9.9%,-3.4
CC(C)(C)C1CCC(=NNC(=S)NCc2ccccc2)CC1 (stereo not drawn),?,17.8%,11.2,89.5%,?,-8.3
COc1c(N2CCN(C(=S)NC3CC4CCC3C4)C(C)C2)c(F)cc2c(=O)c(C(=O)O)cn(C3CC3)c12 (stereo not drawn),?,-1.1%,-1.8,1.1%,?,7.2
CCCCn1nnnc1SCC(=O)NNC(=O)C1CCCCC1,?,2.8%,-3.6,77.6%,?,-12.3
Cc1ccc(C)c(N2CCN(C(=S)Nc3ccc4nc(N5CCOCC5)cc(C)c4c3)CC2)c1,6.0%,0.7%,11.4,1.0%,?,-19.9
COc1ccc(N=Nc2cc(C)c(O)c(CN3CCCCC3)c2)cc1,0.262µM*,0.5%,11.0,20µM*,0.262µM*,15.7
CC(=O)N1C2CCCCC2S[C@H]2CCCCC21 (stereo partly drawn),-2.4%[5.75 µM],1.2%,-2.3,1.8%,-9.9%,-2.5
CCOC(=O)CC1Sc2ccccc2NC1=S (stereo not drawn),-18.4%,1.4%,4.0,5.4%,?,15.9
CC(C)C[C@H]1CN=C(Nc2ccccc2)N1CC1CCC(C(C)(C)C)CC1 (stereo partly drawn),7.38µM*,-24.2%,.,-10.9%,8.28µM*,.
O=C(NCc1ccccn1)C1(C(F)(F)F)CC(CCCO)CCCO1 (stereo not drawn),.,.,-0.6,.,.,-7.3
Cc1ccccc1N1CCN(C2CCCN(C(=O)c3ccsc3)C2)CC1 (stereo not drawn),?,1.7%,8.7,-6.5%,-16.0%,-13.5
CCc1ccc(NC(=O)CN(c2ccccc2)S(=O)(=O)N(C)C)cc1,20.1%,0.4%,10.5,5.4%,-3.2%,15.0
CC(Nc1c([N+](=O)[O-])c(=O)oc2ccccc12)C(Cl)c1ccccc1 (stereo not drawn),20.2%,-11.2%,-3.7,-9.8%,-7.4%,-13.4
O=C(Cc1coc2cc3c(cc12)CCC3)NC1CCCCCCC1,29.1%,2.2%,12.4*,22.5%,8.4%,2.3
O=c1oc2ccccc2n1CCCCCn1c(=O)oc2ccccc21,?,3.5%,18.8,-6.8%,?,4.5
SMILES,Pf growth 96h,SARS PLpro yeast,Cycloheximide cs,AMA1-RON2 inh,Pf growth 48h,Shiga toxin inh
O=C(COCC(=O)NCc1ccccc1)NCc1ccccc1,35.8%,1.0%,2.1,-2.2%,16.8%,11.6
COc1ccc(Cl)cc1NC(=O)c1nc2nc(C)cc(C(F)F)n2n1,-4.7%,1.2%,-5.2,-1.0%,.,-15.9
CS(=O)(=O)c1ccc(Cl)c(NC(=O)CCl)c1,?,7.3%,13.1,-17.1%,9.28µM*,3.1
COc1ccc(NC2CCCN(C(=O)CCCn3cncn3)C2)cc1OC (stereo not drawn),2.62µM*,-2.1%,-3.7,-4.3%,-3.5%,0.5
COc1ccc(C(=O)OCC(=O)NC(=O)NC(C)C)cc1OC,1.4%,1.3%,-7.6,14.3%,?,-12.3
Nc1nc(CN2CCN(C(=O)c3ccco3)CC2)nc(Nc2cccc(Cl)c2)n1,46.8%,-0.2%,-2.6,4.1%,-6.3%,-5.4
O=C(CNC(=O)c1ccncc1)N/N=C/c1ccccc1[N+](=O)[O-],19.1%,0.2%,23.2*,-1.5%,-1.3%,57.9*
COc1cccc(/C=N/NC(=O)c2ccc(CN3c4cccc5cccc(c45)S3(=O)=O)cc2)c1,10.4µM*,-4.5%,-2.4,-14.8%,-15.8%,24.7
O=C(Cn1c(NCCO)nc2ccccc21)NCC1CCCO1 (stereo not drawn),25.9%,-6.4%,-6.2,15.0%,8.2%,-24.1
CC1=C(C(=O)Nc2ccccc2)C(c2cccnc2)n2nc(-c3cccnc3)nc2N1 (stereo not drawn),22.6%,4.0%,-2.8,-3.0%,-14.3%,-8.7
N#Cc1c(-n2cccc2/C=N/O)sc2c1CCCC2,14.7µM*,-5.0%,-2.1,?,0.8%,-8.2
Cc1cc(N2CCN(C)CC2)nc2ccc(NC(=S)N3CCN(c4ccccn4)CC3)cc12,9.28µM*,-0.3%,0.4,-13.2%,-32.3%,-4.7
CCN(CC)Cc1cc(C(=O)O)c(C)o1,?,-1.7%,13.4*,14.0%,40.7%,53.3*
COc1ccc(NC2CCCN(C(=O)CCc3ccncc3)C2)cc1OC (stereo not drawn),-22.6%,-6.4%,45.0*,8.8%,0.0%,-11.8
CN(c1ccccc1C(=O)O)S(=O)(=O)c1ccc2c3c(cccc13)C(=O)N2,11.7µM*,0.9%,-1.2,8.1%,8.1%,-2.7
Cc1ccc(S(=O)(=O)N2CCN(C(=O)CSc3nnc(C)s3)C2)cc1,4.15µM*,4.5%,-2.8,19.5%,.,-11.5
CCOc1c(Cl)cc(CNCC(O)c2ccccc2)cc1OC (stereo not drawn),31.2%,1.3%,3.6,-6.4%,4.15µM*,-11.3
O=C(NCCCN1CCOCC1)c1[nH]c(C(F)(F)F)nc1-c1ccccc1,.,.,.,-6.9%,.,.
O=C(c1ccco1)N1CCN(Cc2cccc([N+](=O)[O-])c2)CC1,-2.1%,0.3%,-0.9,?,9.2%,-5.3
CCN1CCN(c2sc(S(=O)(=O)CC)nc2S(=O)(=O)c2ccc(Cl)cc2)CC1,.,.,.,-3.6%,.,.
CCN(C(=O)CO/N=C/c1ccc(OC)cc1OC)c1c(N)n(Cc2ccccc2)c(=O)[nH]c1=O,-0.8%,0.0%,.,-2.0%,-21.1%,.
C=CCc1ccccc1OCC(O)CNC1CCCC1 (stereo not drawn),?,-1.6%,-3.7,1.4%,?,-13.6
